molecular target: CPD; experiment: pooled miR-30 sensor sort-seq; sequence = guide strand; conditions: shRNA

Going from TTGTTTGTACCTTTATTCCTTC to TATTTGTGAAGTCTGTATCCAA, the sensor-assay potency score (higher = more potent) rises from -0.441 to 0.0284.

First: TTGCGTAGGATCTGTGATCTGA
Second: TTACACTTATTGAATCTCCTTC
The sensor-assay potency score (higher = more potent) of the first is higher: 1.11 for the first, 0.411 for the second.

Compared with TATTCTTGCAAGGTCTACCTTG, TTCAACAGCAGTTCTCTTCCAA is higher in sensor-assay potency score (higher = more potent): -0.366 for the first, 0.56 for the second.

Compared with TTGACAGTCACATTCTTGGTAA, TTGAAGTACAGTCTTTCTCTTG is lower in sensor-assay potency score (higher = more potent): -0.225 for the first, -0.337 for the second.

Compared with TTAGGTATAGCAACTGTGCTAG, TTGTAAATAGTTCCAGTCCTGC is lower in sensor-assay potency score (higher = more potent): 0.733 for the first, -0.512 for the second.

First: TAGCAGTTGATACAGCCTCTGT
Second: TAGTGTTATGAACCAAATCTGT
The sensor-assay potency score (higher = more potent) of the first is lower: -1.16 for the first, -0.534 for the second.

First: TTGGAACACAGCATCATCTGGT
Second: TTGATTGAGCAGATGCACCAAA
The sensor-assay potency score (higher = more potent) of the first is higher: 0.644 for the first, -0.419 for the second.

First: TTTCACTCCAATGTGAACCTTT
Second: TTAGGATACATATTCTTGCAAG
The sensor-assay potency score (higher = more potent) of the first is higher: 0.41 for the first, -0.612 for the second.

First: TTAGTGATCTTCGATTCTGTTC
Second: TTGATTCATTGTTTGAATCTGT
The sensor-assay potency score (higher = more potent) of the first is lower: -0.307 for the first, 0.522 for the second.

Going from TTTGTTTGTAAATAGTTCCAGT to TTTGTTGGAACACAGCATCATC, the sensor-assay potency score (higher = more potent) falls from 0.147 to -1.01.

Going from ATAGGTGACACTATAATCCTTC to TTCATTAGGATACATATTCTTG, the sensor-assay potency score (higher = more potent) falls from 0.621 to -0.698.

First: TTTTGCTTGGTACTTATGCTGG
Second: TTTGTAAGTAGTCACTGGGTGA
The sensor-assay potency score (higher = more potent) of the first is lower: -0.405 for the first, -0.0209 for the second.

molecular target: CPEB3; experiment: as above; conditions: shRNA

Compared with TAATATAACATTAACAACTTGG, TTTGAAAACAAACTATAGCTTG is lower in sensor-assay potency score (higher = more potent): 0.134 for the first, -0.549 for the second.

Going from TTGAAAACAAACTATAGCTTGA to TAGAGTAGCGTTCTACTCGTTC, the sensor-assay potency score (higher = more potent) falls from 0.15 to -0.216.

Going from TTGAAGAATATCCTACACCTAG to TAGTCTTGCAATCATTGTGTGT, the sensor-assay potency score (higher = more potent) falls from -0.344 to -0.635.

Compared with TTTAATTGATATCCTAGCCTGA, TATAACATTAACAACTTGGGGG is lower in sensor-assay potency score (higher = more potent): 0.351 for the first, 0.19 for the second.

First: TTCCATCTGCATCTTGTCCGGG
Second: TTGCAGGTCAGAACACCTCTGT
The sensor-assay potency score (higher = more potent) of the first is higher: 0.148 for the first, 0.0399 for the second.

First: TTTATTGCATGCAGCAACCTGA
Second: TTTTGCTACATCTGCCACCTAC
The sensor-assay potency score (higher = more potent) of the first is lower: -0.657 for the first, -0.378 for the second.

molecular target: CPNE5; experiment: as above; conditions: shRNA

Going from TAGATCAAAACGGAGGTTCTGC to TAACTGGTGGTGAACTCCCCAA, the sensor-assay potency score (higher = more potent) falls from -0.116 to -0.885.

Compared with TTGTCCAGGAGGTTCCTGCAGG, TTGGTCTGCGCCATGTCCGAGA is lower in sensor-assay potency score (higher = more potent): -0.916 for the first, -1.04 for the second.

— the OligoGym collection
